D2 PAM-1 – D2 dopamine receptor (human) potentiation; P14416; HEK293 T-REx D2, calcium flux, EC20 dopamine potentiation; potentiation, % at 10 µM; actives 0.34% (n = 340,000); AID 485347;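 active = potentiation over 3 SD above the plate norm, cut at about 30% in these data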; note: 0% is about no effect
Target sequence (P14416 whole entry, looked up): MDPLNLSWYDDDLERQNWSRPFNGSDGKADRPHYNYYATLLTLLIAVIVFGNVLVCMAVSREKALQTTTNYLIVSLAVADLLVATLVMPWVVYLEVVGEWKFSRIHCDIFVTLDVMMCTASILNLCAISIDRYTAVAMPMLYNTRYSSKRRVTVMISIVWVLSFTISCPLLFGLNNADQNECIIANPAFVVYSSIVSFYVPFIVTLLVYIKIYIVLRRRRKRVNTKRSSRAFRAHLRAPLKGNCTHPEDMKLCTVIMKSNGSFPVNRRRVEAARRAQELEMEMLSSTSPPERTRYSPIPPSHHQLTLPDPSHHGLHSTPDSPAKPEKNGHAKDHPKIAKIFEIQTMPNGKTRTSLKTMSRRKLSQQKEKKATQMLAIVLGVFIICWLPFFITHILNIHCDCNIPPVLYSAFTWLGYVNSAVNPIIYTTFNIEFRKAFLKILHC
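Tetracycline-induced HEK293 T-REx cells force-coupled to calcium signalling expressed D2; compounds were pin-added after a 10 s baseline, read kinetically 180 s, then an EC20 dopamine challenge followed with a further 180 s calcium read.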
D2 antagonist – D2 dopamine receptor (human) antagonism; AID 485344; inhibition, % at 10 µM; HEK293 TREx D2 cells, calcium flux, dopamine EC80; actives 2% (n = 340,000); P14416; in the data active = inhibition above about 30%; inactive = below that, where a call was filed; note: 0% is about no effect
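Tetracycline-induced HEK293 T-REx cells expressing D2 force-coupled to calcium signalling were dye-loaded, exposed to compound for 180 s, then challenged with an EC80 of dopamine; calcium flux was followed kinetically for a further 180 s.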
D2 ag-1 – D2 dopamine receptor (human) agonism; HEK293 T-REx D2 cells, calcium flux agonist mode; activation, % at 2 µM; actives 0.53% (n = 340,000);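 active = activation over 3 SD above normal in the single-dose calcium agonist read, cut at about 30% in these data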; note: 0% is about no effect
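Tetracycline-induced HEK293 Trex cells with D2 receptor force-coupled to calcium signaling, plated overnight at 30 C and loaded with no-wash calcium dye. Calcium flux read kinetically for 180 s after compound addition; responses flag agonists.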
D2 ag-2 – human D2 receptor agonism in beta-arrestin assay; P14416; DiscoveRx PathHunter D2 beta-arrestin, luminescence, 90 min; 100% = 57 uM dopamine signal; activation, % (test concentration not listed); actives 0.084% (n = 360,000); AID 624465; in the data active = activation above about 40%; inconclusive = between about 15% and that limit
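DiscoveRx PathHunter D2 beta-arrestin cells (2,100/well) attached overnight, then compound-stimulated 90 min at 37 C in HBSS/10 mM HEPES/0.1% Tween-20 buffer; beta-galactosidase complementation read by luminescence after 1 h at ambient temperature. Dopamine 57 uM final (EC100) as control.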
D2 PAM-2 – potentiates the human D2 dopamine receptor allosterically; P14416; DiscoveRx D2 beta-arrestin cells, luminescence, 90 min; 100% = 57 uM dopamine signal; potentiation, % (concentration not given with the values); actives 0.23% (n = 360,000); AID 624464; in the data active = potentiation above about 50%; inconclusive = mostly about 30% to 49%
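PathHunter D2 cells, attached overnight at 37 deg C, received compound in DMSO plus dopamine at EC20 (50 nM final) for 90 min at 37 deg C. Beta-arrestin recruitment was read as luminescence after 1 h with detection reagent at ambient temperature.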
Active calls of the source: *; ? = inconclusive; . = no result shown. Most compounds without a hit are left out; they make up all but 2.4% or so of the library.

SMILES | D2 PAM-1 | D2 antagonist | D2 ag-1 | D2 ag-2 | D2 PAM-2
Cc1cc(Br)ccc1NC(=O)c1ccc(NS(=O)(=O)c2c(C)noc2C)cc1 | 3 | . | 1 | . | .
COc1ccccc1Nc1c2c(nc3ccc(NC(=O)c4ccc(N(C)C)cc4)cc13)CCCC2 | -14 | . | -1 | . | .
CN(CC(=O)Nc1ccc(S(=O)(=O)N2CCCC2)cc1)Cc1ccc(Cl)cc1Cl | 6 | 12 | 0 | ? | 64*
O=C(CSc1cn(CC(=O)N2CCCCC2)c2ccccc12)NCc1ccccc1 | -9 | . | 1 | . | .
CCN(c1ccccc1)S(=O)(=O)c1cc(C(=O)OC2CCOC2=O)ccc1C (centres undefined) | 31* | -48 | 1 | -1 | 1
CC(=O)N(C)/C=C1\Sc2ccccc2C1=O | -4 | -16 | 0 | 3 | -3
COc1ccc2c(c1)C(C)CC(C)(C)N2C(=O)Nc1ccccc1 (centres undefined) | -3 | 54* | 1 | 1 | -2
Cc1nc(-c2ccc(S(=O)(=O)N(C)Cc3ccccc3)cc2)co1 | . | . | 1 | . | .
CCSc1c(-c2ccccc2)nc2c(C)cccc2c1C(=O)O | -17 | -1 | 34* | 0 | -12
CCOC(=O)C1(Cc2ccccc2)CCN(Cc2nccn2CC)CC1 | 4 | 65* | 0 | -4 | -3
Cc1nn(-c2ccc(F)cc2)c(-n2cccc2)c1C(=O)NCCCN1CCN(c2cccc(Cl)c2)CC1 | -15 | . | 10 | . | .
Cc1ccc(NC(=O)Cn2c(=O)c3ccc(Cl)cc3n3nncc23)cc1 | 2 | . | 0 | . | .
COc1ccc(C2CC(c3cccs3)=NN2c2ccc(C=O)cc2)cc1 (centres undefined) | -7 | -3 | 31* | -5 | 3
Cc1cccc(NC(=O)C2CCCN(C(=O)Nc3ccc(F)cc3)C2)c1 (centres undefined) | 1 | 31* | -2 | -4 | -20
COc1cc2c(cc1OC)C(=O)C(c1ccc3c(c1)OCO3)CC2 (centres undefined) | . | . | . | -3 | -3
Cc1ccc(NC(=O)NC(=O)N(C(C)C)S(=O)(=O)c2ccc(C)cc2)cc1 | -10 | 44* | 7 | 8 | -8
CC(C)c1ccc(NC2CCCN(C(=O)c3cccnc3)C2)cc1 (centres undefined) | -7 | 16 | 1 | -1 | -1
O=C1c2ccncc2C(=O)N1c1cccc(Cl)c1 | -3 | 5 | 0 | -1 | -7
CC(=O)NC1CC2CCCC(C1)N2CC(=O)NCc1ccc(F)cc1 (centres undefined) | -8 | 22 | 0 | -1 | 3
CCOC(=O)/C(=C\c1ccc(OC)c(OC)c1)C(=O)c1cccnc1 | 40* | 2 | 3 | -2 | -5
CC(C)=N/N=c1\scc(C)n1Cc1ccco1 | 8 | 40* | 1 | 2 | 7
CC(=O)NS(=O)(=O)c1ccc(NC(=O)c2cc(-c3cccs3)nc3ccccc23)cc1 | -17 | 17 | 37* | 1 | -1
CCc1ccc(NC(=O)CN2C(=O)C(c3ccc(C)cc3)=NC23CCCCC3)cc1 | -5 | . | 0 | . | .
Cn1cccc1CNC(=O)Nc1ccccc1 | 1 | -6 | 1 | -1 | 8
Cc1ccc(OCC(=O)Nc2ccc3nc(SCC(=O)N4CCCC4)sc3c2)cc1C | -13 | . | -2 | . | .
SMILES | D2 PAM-1 | D2 antagonist | D2 ag-1 | D2 ag-2 | D2 PAM-2
CCNc1nc(N)c(C(=C(C#N)C#N)c2ccccc2)s1 | -18 | 45* | -1 | -3 | -39
CCOC(=O)c1cccc(Nc2ncnc3ccccc23)c1 | 34* | 14 | 1 | 1 | -7
CCCCOc1ccc(S(=O)(=O)NCc2csc(-c3ccc(OC)cc3)n2)cc1 | -5 | . | 1 | . | .
CCC(CC)NC(=O)CSc1ccc(S(=O)(=O)N2CCCCC2)cn1 | 3 | -3 | -1 | 0 | 3
O=C(Cn1nc(C(F)(F)F)c2c1CCCC2)Nc1ccc2c(c1)OCO2 | 32* | -6 | 1 | -4 | -12
C=CCNC(=S)N1CCN(CCN=CC2=C(O)CC(c3ccc(Cl)cc3)CC2=O)CC1 (centres undefined) | 23 | -18 | 1 | 2 | 7
COc1cc(-c2nnc(-c3cc(OC)c(OC)c(OC)c3)o2)cc(OC)c1OC | -4 | 8 | . | 0 | 2
